# Source: the supplement of paper PMC4466140
# Experiments:
# Assay in all cases: SPOT peptide array binding signal intensity (averaged, normalized) (arbitrary units (background-subtracted, floor 0; scale differs between SH3 domains)); higher = stronger binding of the SH3 domain to the peptide
# CaNbp2 = target: CaNbp2
# Procedure, shortened: (§1)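 E. coli BL21(DE3) was used to express GST-fused SH3 domains from four yeast species, which were then purified on glutathione Sepharose. These were incubated at 10 μg/ml in TBS-based blocking buffer overnight at 4°C on cellulose membranes carrying synthetic 15-mer peptides, in which cysteines were replaced by serines. Binding signal is the replicate average of normalized, background-subtracted spot intensity, in arbitrary units that differ between domains.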
# CaRvs167 = target: CaRvs167
# Procedure, shortened: as §1
# CaRvs167-3 = target: CaRvs167-3
# Procedure, shortened: as §1
# CaSho1 = target: CaSho1
# Procedure, shortened: as §1
# CaSla1-D1-D2 = target: CaSla1-D1-D2
# Procedure, shortened: as §1
# CaSla1-D3 = target: CaSla1-D3
# Procedure, shortened: as §1
# ScAbp1 = target: ScAbp1
# Procedure, shortened: as §1
# ScBbc1 = target: ScBbc1
# Procedure, shortened: as §1
# ScBem1-D1 = target: ScBem1-D1
# Procedure, shortened: as §1
# ScBzz1-D1 = target: ScBzz1-D1
# Procedure, shortened: as §1
# ScBzz1-D2 = target: ScBzz1-D2
# Procedure, shortened: as §1
# ScCyk3 = target: ScCyk3
# Procedure, shortened: as §1
# ScFus1 = target: ScFus1
# Procedure, shortened: as §1
# ScHof1 = target: ScHof1
# Procedure, shortened: as §1
# ScHse1 = target: ScHse1
# Procedure, shortened: as §1
# ScLsb1 = target: ScLsb1
# Procedure, shortened: as §1
# ScLsb2 = target: ScLsb2
# Procedure, shortened: as §1
# ScLsb3 = target: ScLsb3
# Procedure, shortened: as §1
# ScLsb4 = target: ScLsb4
# Procedure, shortened: as §1
# ScMyo3 = target: ScMyo3
# Procedure, shortened: as §1
# ScMyo5 = target: ScMyo5
# Procedure, shortened: as §1
# ScNbp2 = target: ScNbp2
# Procedure, shortened: as §1
# ScPex13 = target: ScPex13
# Procedure, shortened: as §1
# ScRvs167 = target: ScRvs167
# Procedure, shortened: as §1
# ScSho1 = target: ScSho1
# Procedure, shortened: as §1
# ScSla1-D1-D2 = target: ScSla1-D1-D2
# Procedure, shortened: as §1
# ScSla1-D3 = target: ScSla1-D3
# Procedure, shortened: as §1
# SpAbp1-D1 = target: SpAbp1-D1
# Procedure, shortened: as §1
# SpBbc1 = target: SpBbc1
# Procedure, shortened: as §1
# SpBzz1-D1 = target: SpBzz1-D1
# Procedure, shortened: as §1
# SpBzz1-D2 = target: SpBzz1-D2
# Procedure, shortened: as §1
# SpCyk3 = target: SpCyk3
# Procedure, shortened: as §1
# SpHof1 = target: SpHof1
# Procedure, shortened: as §1
# SpHof1-2 = target: SpHof1-2
# Procedure, shortened: as §1
# SpHof1-3 = target: SpHof1-3
# Procedure, shortened: as §1
# SpHse1 = target: SpHse1
# Procedure, shortened: as §1
# SpLsb1 = target: SpLsb1
# Procedure, shortened: as §1
# SpLsb4 = target: SpLsb4
# Procedure, shortened: as §1
# SpMyo1 = target: SpMyo1
# Procedure, shortened: as §1
# SpNbp2 = target: SpNbp2
# Procedure, shortened: as §1
# SpPex13 = target: SpPex13
# Procedure, shortened: as §1
# SpRvs167 = target: SpRvs167
# Procedure, shortened: as §1
# SpSla1-D1-D2 = target: SpSla1-D1-D2
# Procedure, shortened: as §1
# SpSla1-D3 = target: SpSla1-D3
# Procedure, shortened: as §1
# AgAbp1 = target: AgAbp1
# Procedure, shortened: as §1
# AgBbc1 = target: AgBbc1
# Procedure, shortened: as §1
# AgBem1-D1 = target: AgBem1-D1
# Procedure, shortened: as §1
# AgBzz1-D1 = target: AgBzz1-D1
# Procedure, shortened: as §1
# AgBzz1-D2 = target: AgBzz1-D2
# Procedure, shortened: as §1
# AgCyk3 = target: AgCyk3
# Procedure, shortened: as §1
# AgFus1 = target: AgFus1
# Procedure, shortened: as §1
# AgHof1 = target: AgHof1
# Procedure, shortened: as §1
# AgHse1 = target: AgHse1
# Procedure, shortened: as §1
# AgLsb1 = target: AgLsb1
# Procedure, shortened: as §1
# AgLsb4 = target: AgLsb4
# Procedure, shortened: as §1
# AgMyo5 = target: AgMyo5
# Procedure, shortened: as §1
# AgNbp2 = target: AgNbp2
# Procedure, shortened: as §1
# AgRvs167 = target: AgRvs167
# Procedure, shortened: as §1
# AgSho1 = target: AgSho1
# Procedure, shortened: as §1
# AgSla1-D1-D2 = target: AgSla1-D1-D2
# Procedure, shortened: as §1
# AgSla1-D3 = target: AgSla1-D3
# Procedure, shortened: as §1
# CaAbp1-D1 = target: CaAbp1-D1
# Procedure, shortened: as §1
# CaAbp1-D2 = target: CaAbp1-D2
# Procedure, shortened: as §1
# CaBbc1 = target: CaBbc1
# Procedure, shortened: as §1
# CaBem1-D1 = target: CaBem1-D1
# Procedure, shortened: as §1
# CaBzz1-D1 = target: CaBzz1-D1
# Procedure, shortened: as §1
# CaBzz1-D2 = target: CaBzz1-D2
# Procedure, shortened: as §1
# CaCyk3 = target: CaCyk3
# Procedure, shortened: as §1
# CaFus1 = target: CaFus1
# Procedure, shortened: as §1
# CaHof1 = target: CaHof1
# Procedure, shortened: as §1
# CaHse1 = target: CaHse1
# Procedure, shortened: as §1
# CaLsb1 = target: CaLsb1
# Procedure, shortened: as §1
# CaLsb4 = target: CaLsb4
# Procedure, shortened: as §1
# CaMyo5 = target: CaMyo5
# Procedure, shortened: as §1
binder,measurement,setting,value
RPKRRAPPPVPKKPS,SPOT peptide array binding signal intensity,CaNbp2,3680
same,SPOT peptide array binding signal intensity,CaRvs167,127
same,SPOT peptide array binding signal intensity,CaRvs167-3,170
same,SPOT peptide array binding signal intensity,CaSho1,236
same,SPOT peptide array binding signal intensity,CaSla1-D1-D2,3850
same,SPOT peptide array binding signal intensity,CaSla1-D3,920
same,SPOT peptide array binding signal intensity,ScAbp1,3840
same,SPOT peptide array binding signal intensity,ScBbc1,835
same,SPOT peptide array binding signal intensity,ScBem1-D1,69
same,SPOT peptide array binding signal intensity,ScBzz1-D1,1610
same,SPOT peptide array binding signal intensity,ScBzz1-D2,75.5
same,SPOT peptide array binding signal intensity,ScCyk3,17.5
same,SPOT peptide array binding signal intensity,ScFus1,42.5
same,SPOT peptide array binding signal intensity,ScHof1,0.5
same,SPOT peptide array binding signal intensity,ScHse1,432
same,SPOT peptide array binding signal intensity,ScLsb1,819
same,SPOT peptide array binding signal intensity,ScLsb2,796
same,SPOT peptide array binding signal intensity,ScLsb3,3720
same,SPOT peptide array binding signal intensity,ScLsb4,95
same,SPOT peptide array binding signal intensity,ScMyo3,705
same,SPOT peptide array binding signal intensity,ScMyo5,471
same,SPOT peptide array binding signal intensity,ScNbp2,5640
same,SPOT peptide array binding signal intensity,ScPex13,482
same,SPOT peptide array binding signal intensity,ScRvs167,1640
same,SPOT peptide array binding signal intensity,ScSho1,2030
same,SPOT peptide array binding signal intensity,ScSla1-D1-D2,3510
same,SPOT peptide array binding signal intensity,ScSla1-D3,896
same,SPOT peptide array binding signal intensity,SpAbp1-D1,3020
same,SPOT peptide array binding signal intensity,SpBbc1,115
same,SPOT peptide array binding signal intensity,SpBzz1-D1,1740
same,SPOT peptide array binding signal intensity,SpBzz1-D2,713
same,SPOT peptide array binding signal intensity,SpCyk3,4
same,SPOT peptide array binding signal intensity,SpHof1,374
same,SPOT peptide array binding signal intensity,SpHof1-2,43.2
same,SPOT peptide array binding signal intensity,SpHof1-3,972
same,SPOT peptide array binding signal intensity,SpHse1,221
same,SPOT peptide array binding signal intensity,SpLsb1,1830
same,SPOT peptide array binding signal intensity,SpLsb4,925
same,SPOT peptide array binding signal intensity,SpMyo1,687
same,SPOT peptide array binding signal intensity,SpNbp2,173
same,SPOT peptide array binding signal intensity,SpPex13,220
same,SPOT peptide array binding signal intensity,SpRvs167,1300
same,SPOT peptide array binding signal intensity,SpSla1-D1-D2,1490
same,SPOT peptide array binding signal intensity,SpSla1-D3,2
RMVRRRPLRVQFSAR,SPOT peptide array binding signal intensity,AgAbp1,341
same,SPOT peptide array binding signal intensity,AgBbc1,152
same,SPOT peptide array binding signal intensity,AgBem1-D1,477
same,SPOT peptide array binding signal intensity,AgBzz1-D1,102
same,SPOT peptide array binding signal intensity,AgBzz1-D2,93.5
same,SPOT peptide array binding signal intensity,AgCyk3,3
same,SPOT peptide array binding signal intensity,AgFus1,2500
same,SPOT peptide array binding signal intensity,AgHof1,44.8
same,SPOT peptide array binding signal intensity,AgHse1,1410
same,SPOT peptide array binding signal intensity,AgLsb1,16.5
same,SPOT peptide array binding signal intensity,AgLsb4,606
same,SPOT peptide array binding signal intensity,AgMyo5,2.5
same,SPOT peptide array binding signal intensity,AgNbp2,1110
same,SPOT peptide array binding signal intensity,AgRvs167,10.8
same,SPOT peptide array binding signal intensity,AgSho1,634
same,SPOT peptide array binding signal intensity,AgSla1-D1-D2,284
same,SPOT peptide array binding signal intensity,AgSla1-D3,28.2
same,SPOT peptide array binding signal intensity,CaAbp1-D1,820
same,SPOT peptide array binding signal intensity,CaAbp1-D2,810
same,SPOT peptide array binding signal intensity,CaBbc1,247
same,SPOT peptide array binding signal intensity,CaBem1-D1,495
same,SPOT peptide array binding signal intensity,CaBzz1-D1,202
same,SPOT peptide array binding signal intensity,CaBzz1-D2,245
same,SPOT peptide array binding signal intensity,CaCyk3,104
same,SPOT peptide array binding signal intensity,CaFus1,3490
same,SPOT peptide array binding signal intensity,CaHof1,2.5
same,SPOT peptide array binding signal intensity,CaHse1,464
same,SPOT peptide array binding signal intensity,CaLsb1,12.5
same,SPOT peptide array binding signal intensity,CaLsb4,1050
same,SPOT peptide array binding signal intensity,CaMyo5,58
same,SPOT peptide array binding signal intensity,CaNbp2,1470
same,SPOT peptide array binding signal intensity,CaRvs167,190
same,SPOT peptide array binding signal intensity,CaRvs167-3,216
same,SPOT peptide array binding signal intensity,CaSho1,1620
same,SPOT peptide array binding signal intensity,CaSla1-D1-D2,590
same,SPOT peptide array binding signal intensity,CaSla1-D3,700
same,SPOT peptide array binding signal intensity,ScAbp1,188
same,SPOT peptide array binding signal intensity,ScBbc1,90.2
same,SPOT peptide array binding signal intensity,ScBem1-D1,142
same,SPOT peptide array binding signal intensity,ScBzz1-D1,39.5
same,SPOT peptide array binding signal intensity,ScBzz1-D2,238
same,SPOT peptide array binding signal intensity,ScCyk3,81.5
same,SPOT peptide array binding signal intensity,ScFus1,1530
same,SPOT peptide array binding signal intensity,ScHof1,12
same,SPOT peptide array binding signal intensity,ScHse1,2920
same,SPOT peptide array binding signal intensity,ScLsb1,23.2
same,SPOT peptide array binding signal intensity,ScLsb2,14
same,SPOT peptide array binding signal intensity,ScLsb3,1400
same,SPOT peptide array binding signal intensity,ScLsb4,364
same,SPOT peptide array binding signal intensity,ScMyo3,16
same,SPOT peptide array binding signal intensity,ScMyo5,2
same,SPOT peptide array binding signal intensity,ScNbp2,1660
same,SPOT peptide array binding signal intensity,ScPex13,40
same,SPOT peptide array binding signal intensity,ScRvs167,164
same,SPOT peptide array binding signal intensity,ScSho1,1900
same,SPOT peptide array binding signal intensity,ScSla1-D1-D2,1030
same,SPOT peptide array binding signal intensity,ScSla1-D3,217
same,SPOT peptide array binding signal intensity,SpAbp1-D1,558
same,SPOT peptide array binding signal intensity,SpBbc1,38.8
same,SPOT peptide array binding signal intensity,SpBzz1-D1,224
same,SPOT peptide array binding signal intensity,SpBzz1-D2,30.5
same,SPOT peptide array binding signal intensity,SpCyk3,7
same,SPOT peptide array binding signal intensity,SpHof1,556
same,SPOT peptide array binding signal intensity,SpHof1-2,29.5
same,SPOT peptide array binding signal intensity,SpHof1-3,862
same,SPOT peptide array binding signal intensity,SpHse1,874
same,SPOT peptide array binding signal intensity,SpLsb1,21
same,SPOT peptide array binding signal intensity,SpLsb4,1330
same,SPOT peptide array binding signal intensity,SpMyo1,46.2
same,SPOT peptide array binding signal intensity,SpNbp2,1850
same,SPOT peptide array binding signal intensity,SpPex13,320
same,SPOT peptide array binding signal intensity,SpRvs167,66.2
same,SPOT peptide array binding signal intensity,SpSla1-D1-D2,15
same,SPOT peptide array binding signal intensity,SpSla1-D3,81
